# Screens as filed in PubChem.
# SENP8 block-1: blocks human SENP8 cleavage of Nedd8 substrate. Q96LD8. recombinant SENP8, Nedd8 substrate fluorescence. inhibition, % at 20 µM. 360,000 compounds, 0.64% hits. AID 602440; in the data active = inhibition mostly above about 40%, no sharp cut-off; inactive = mostly below about 27%
# SENP8 block-2: inhibitors of human SENP8 protease; 330,000 compounds, 1.2% hits; inhibition, % at 10 µM; Q96LD8; purified SENP8, Z-RLRGG-aminoluciferin cleavage, luminescence; AID 2540; in the data active = inhibition above about 50%
# SENP7 block: SENP7 protease inhibition; Q9BQF6; recombinant SENP7, Z-RLRGG-aminoluciferin luminescence, 40 min; inhibition, % at 5 µM; 330,000 compounds, 1.5% hits; AID 434973;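 active = inhibition above about 50% at the single test dose, limit read from the data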;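 also: plate controls were DMSO with enzyme for no effect and no enzyme buffer wells for full effect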
# SENP6 inh: inhibitors of human SENP6 protease | Q9GZR1 | Recombinant SENP6 catalytic domain, aminoluciferin luminescence | inhibition, % at 10 µM | 330,000 compounds, 1.8% hits | AID 2599;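 active = inhibition above about 50% at the single tested dose, limit read from the data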;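 also: plate controls were DMSO wells with enzyme for no effect and DMSO wells lacking enzyme for full effect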
# Target sequence (Q9GZR1 628-1112 limits assumed): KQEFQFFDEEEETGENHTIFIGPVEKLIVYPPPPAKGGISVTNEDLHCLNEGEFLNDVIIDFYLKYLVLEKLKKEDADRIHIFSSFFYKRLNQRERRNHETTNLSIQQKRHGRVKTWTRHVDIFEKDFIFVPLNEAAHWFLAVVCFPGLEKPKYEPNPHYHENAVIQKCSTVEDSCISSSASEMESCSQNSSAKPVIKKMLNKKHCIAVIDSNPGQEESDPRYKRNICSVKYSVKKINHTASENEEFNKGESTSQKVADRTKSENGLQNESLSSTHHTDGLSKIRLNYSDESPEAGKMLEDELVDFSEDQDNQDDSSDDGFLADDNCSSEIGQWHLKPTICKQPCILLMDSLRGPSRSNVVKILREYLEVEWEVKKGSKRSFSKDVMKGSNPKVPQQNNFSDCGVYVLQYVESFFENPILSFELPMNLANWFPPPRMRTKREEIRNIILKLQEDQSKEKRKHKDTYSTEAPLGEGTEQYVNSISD
# PPC-1+TRAIL kill: PPC-1 cancer cell killing with TRAIL present | AID 1443 | 220,000 compounds, 0.41% hits | PPC-1 cells + TRAIL, ATPLite viability luminescence | cell killing (% activity), % at 4 µM or 5 µM;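 active = cell killing above 50% in the first pass at 4 µM, then a duplicate retest at 5 µM averaging 50% or more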;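 also: plate controls were cells with TRAIL plus DMSO for no effect and medium-only wells lacking cells for full effect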
# TRAIL sens C8: caspase-8 TRAIL sensitization. 360,000 compounds, 1% hits. inhibition (viability loss, TRAIL sensitization), % at 10 µM. NB7+C8 cells + TRAIL, ATPlite viability luminescence. AID 624354;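 active = compounds causing at least 50% loss of cell viability in the single-dose screen, relative to plate controls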
# * marks the source's active call; other numbers are inactive results; i = inactive; x = no result shown. This is a sample that favours compounds with a hit; in the whole collection about 3% have one here.
SMILES,SENP8 block-1,SENP8 block-2,SENP7 block,SENP6 inh,PPC-1+TRAIL kill,TRAIL sens C8
Cc1nc(NCC2CCCO2)nc2c1C(=O)CC(C)C2 (stereo unspecified),17,-4,9,-20,-12,52*
C=C1C(=O)C23C(O)C1CCC2C12CCCC(C)(COC(C)=O)C1C(O)C3(O)OC2 (stereo unspecified),12,x,x,x,x,74*
Oc1[nH]c(N=C2N=c3ccccc3=N2)c2ccccc12,16,x,x,x,28,65*
O=C1/C(=N\S(=O)(=O)c2cccs2)C([n+]2ccccc2)=C([O-])c2ccccc21,105*,39,41,69*,22,43
CN1C(=O)/C(=C2\SC(N)=NC2=O)c2ccccc21,43*,8,-6,-9,10,0
O=C(Cn1cnc([N+](=O)[O-])n1)N/N=C/c1ccc(O)cc1O,16,3,1,-9,7,52*
Nc1nc2sc3c(c2cc1C(=O)NCC(=O)O)CCCC3,-158,0,2,8,x,52*
CC(=O)CSc1nc2c(c(=O)[nH]c(=O)n2C)n1CCCc1ccccc1,11,-2,4,1,x,-21
CCCCCCCCOC(=O)c1c(CSC(=N)N)n(C)c2cc(Br)c(OC(C)=O)cc12,9,4,0,-14,-2,92*
CN(CC(=O)Nc1ccccc1Cl)C(=O)c1cccc(S(=O)(=O)N2CCN(Cc3ccccc3)CC2)c1,-5,-1,9,0,x,22
CSc1ncccc1C(=O)NCC(c1cccs1)N1CCOCC1 (stereo unspecified),12,-2,2,-3,x,-21
O=C1NNC(c2ccccc2)=N/C1=C\c1ccco1,29,5,-3,4,-6,-13
CC(=O)Nc1ccc(NC(=O)CSc2nnc(NC(=O)c3ccccc3F)s2)cc1,-1,x,x,x,x,66*
Cc1nn(-c2ccccc2)c(C)c1/C=N/NC(=O)c1cc(C23CC4CC(CC(C4)C2)C3)[nH]n1,20,3,-4,9,14,64*
Cc1ccc(NC(=O)CSc2ccc(-c3ccc4c(c3)OCO4)nn2)cc1F,8,13,3,3,29,55*
COc1ccc(CCNC(=O)c2ccc(NC(=O)CC3SC(N4CCCCC4)=NC3=O)cc2)cc1 (stereo unspecified),14,x,x,x,x,-9
COc1ccc(OCC(=O)NNC(=O)Cn2c(=O)cnc3ccccc32)cc1,16,-1,-7,-9,x,-6
O=C1c2cccc3cccc(c23)C(=O)N1/N=C/c1ccc(O)cc1O,14,-9,-8,-21,-3,-2
Nc1cccc(-c2cc3ccccc3oc2=O)c1,3,2,11,10,-21,6
Oc1ccc(-c2csc(-c3cccnc3)n2)cc1O,12,-3,0,-13,7,23
Cc1ccc2sc(N(CCCN(C)C)C(=O)c3ccc(S(=O)(=O)N(C)Cc4ccccc4)cc3)nc2c1C,24,-13,-12,-10,x,69*
COc1cccc(/C=C2\CCC(C3CCCC3)C2=O)c1OC (stereo unspecified),23,27,21,40,x,49*
CCOC(=O)COc1cc(-n2c(=S)[nH]c3ccccc3c2=O)c(Cl)cc1Cl,-6,-5,-5,-9,4,-2
COc1ccc(C(C[N+](=O)[O-])C2(c3ccc(OC)c(OC)c3)C(=O)c3ccccc3C2=O)cc1 (stereo unspecified),9,x,x,x,43,53*
O=C(Cn1cc([N+](=O)[O-])cn1)NCc1ccccc1,9,-1,1,9,x,-11
SMILES,SENP8 block-1,SENP8 block-2,SENP7 block,SENP6 inh,PPC-1+TRAIL kill,TRAIL sens C8
O=C1Nc2ccc(Br)cc2/C1=C/C(=O)c1ccc2c(c1)OCO2,-10,1,-5,-1,4,38
Cc1ccccc1/C=C/c1nc2ccccc2c(=O)[nH]1,-71,69*,86*,12,25,54*
Cc1cc(C)n2[nH]c(=O)c(N=Nc3cccc(Cl)c3)c2n1,48*,4,1,-10,17,2
CCOC(=O)c1cccc(NC(=O)Nc2ccc(OCC)cc2)c1,-2,-17,-10,-44,20,35
CC(C)c1ccc(NC(=O)CSc2ncccc2C(=O)Oc2cccc([N+](=O)[O-])c2)cc1,21,-7,9,-31,28,67*
COc1ccc(-c2cc3ccc(OCC(C)=O)cc3oc2=O)cc1OC,-317,0,1,12,x,10
Cc1ccc(Nc2ccccc2)cc1,18,-5,3,-19,14,-3
Nc1ccc(-c2nc3ccc(C(=O)O)cc3s2)cc1,-407,x,x,x,31,70*
CCc1ccc2nc(N(CCCN(C)C)C(=O)c3ccc(S(=O)(=O)N4CCCC4)cc3)sc2c1,10,2,-7,-3,x,19
Clc1ccc(-c2nnc(-c3cccnc3)o2)cc1,19,-4,-1,9,x,-16
c1ccc(SSc2ccccn2)nc1,32,5,-3,13,x,21
Oc1ccc(C=Nc2ccc3ncccc3c2)c(O)c1,x,89*,25,84*,17,x
COc1cccc(C(=O)O/N=C(\N)c2ccc([N+](=O)[O-])cc2)c1,14,-13,38,18,21,-1
CCn1cc(Br)c(C(=O)Nc2ccc(C(=O)OC(C)C)cc2)n1,4,10,6,17,3,-1
Cc1cccc2sc(NNC(=O)c3cc(=O)c4ccccc4o3)nc12,12,96*,89*,98*,32,17
Cc1cc2nc(N3C(=O)CNC3=S)sc2cc1C,-8,95*,96*,95*,48,57*
ON=C1c2ccccc2-c2cc(Br)ccc21,15,x,x,x,x,7
Cn1cc(Cl)c(C(=O)Nc2nc3ccc([N+](=O)[O-])cc3s2)n1,7,58*,90*,65*,30,25
Nc1nc(N)c2cc(Sc3ccc4ccccc4c3)ccc2n1,-399,-6,-4,-4,34,73*
O=C1c2ccccc2C(=O)N1/N=C/c1ccc(O)c(O)c1O,83*,x,x,x,2,-7
NC(=S)NN=C1c2cc(OCCN3CCOCC3)ccc2-c2ccc(OCCN3CCOCC3)cc21,18,5,1,9,x,84*
